Shown are actives, neighbours in structure and some others; about 3.5% of the full set was active somewhere.
LmPK inhibitor: qHTS Assay for Inhibitors of Leishmania Mexicana Pyruvate Kinase (LmPK); purified LmPK, Kinase-Glo ATP luminescence, 1 h; Potency, µM (titrated, usually from 57.5 µM), for the others: at the highest dose activity change, negative = inhibition, actives largely listed as inhibitors; 0.37% of 290,000 active; Q27686; also: % is scaled to controls: 0 for no effect and ±100 for the full control effect
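0.1 nM LmPK, 0.5 mM PEP, 0.1 mM ADP; 50 mM imidazole pH 7.2, 7 mM MgCl2, 50 mM KCl; 1 h RT. Kinase-Glo luminescence readout, normalized to no-enzyme (full inhibition) and uninhibited wells.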
FBPA Giardia inh: qHTS Assay for Inhibitors of Fructose-1,6-bisphosphate Aldolase from Giardia Lamblia. A8B2U2. purified Giardia FBPA. Potency, µM (titrated, usually from 59.6 µM), for inactives: top-dose activity, negative = inhibition, actives largely listed as inhibitors. 0.71% of 290,000 active. AID 2451, 2010; also: % is scaled to controls: 0 for no effect and ±100 for the full control effect; nearly all actives have a fitted effect of over 55% in size
Target sequence (A8B2U2 whole entry, looked up): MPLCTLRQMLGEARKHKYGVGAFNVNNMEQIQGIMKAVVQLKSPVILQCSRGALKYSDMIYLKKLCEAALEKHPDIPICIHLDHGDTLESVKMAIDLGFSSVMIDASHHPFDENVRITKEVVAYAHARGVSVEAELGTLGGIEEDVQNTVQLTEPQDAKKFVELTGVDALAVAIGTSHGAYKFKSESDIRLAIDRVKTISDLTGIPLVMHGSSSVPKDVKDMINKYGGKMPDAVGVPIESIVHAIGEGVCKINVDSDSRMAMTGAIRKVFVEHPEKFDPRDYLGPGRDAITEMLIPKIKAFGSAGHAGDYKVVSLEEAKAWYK
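40 nM FBPA preincubated 10 min at RT with compound (up to 57.5 uM final), then substrate plus GAPDH/TPI/NAD/arsenate coupling and diaphorase/resazurin added. Fluorescence read after 20 min at RT, 525/598 nm.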
Tb PYK inh: qHTS of Trypanosoma Brucei Inhibitors; pyruvate kinase (Trypanosoma brucei), Q57TT1; TbPYK enzyme, Kinase-Glo Plus ATP luminescence, 45 min; Potency, µM (doses to about 76.8 µM), for inactives: top-dose activity, negative = inhibition, hits mostly inhibitors; 0.12% of 410,000 active; also: % is scaled to controls: 0 for no effect and ±100 for the full control effect; nearly all actives have a fitted effect of over 50% in size
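T. brucei PYK with substrate was exposed to pin-transferred compounds across a concentration series, then started with 130 uM ADP (final). After 45 min at room temperature, Kinase-Glo Plus luminescence was read, normalized and curve-fitted.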
RE007 growth inh: qHTS Assay for Inhibitors of the HIV-1 protein Vpr | S. pombe RE007 Vpr strain, BacTiter-Glo ATP luminescence, 24 h | Potency, µM (highest dose often 92.2 µM), for inactives: at the top dose activity change, negative = less growth, hits mostly inhibitors | 0.21% of 360,000 active | AID 651644, 2012; active = well fitted falling curve with a large enough effect; inconclusive = small, poorly fitted or top-dose-only effect; inactive = no such curve, though single readings can be large or run the other way; also: % is scaled to controls: 0 for no effect and ±100 for the full control effect; nearly all actives have a fitted effect of over 50% in size
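Fission yeast RE007 carrying one integrated HIV-1 vpr copy, seeded at OD 0.01 in PMG+AL medium with 23 nL pinned compound. Grown 24 h at 30 degrees; viability read by BacTiter-Glo luminescence after 5 min.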
NS1 inh: qHTS Assay for Inhibitors of Influenza NS1 Protein Function; Potency, µM (highest dose often 46.1 µM), without a hit: at the highest dose activity, positive = more growth; 0.4% of 270,000 active; calls by dose curve; also: actives are rising curves; nearly all actives have a fitted effect of over 50% in size
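Compounds were scored for reversing the slow growth caused by influenza A NS1 in S. cerevisiae, measured by optical density at 600 nm. Assay medium contained 2% galactose at pH 6.0; NS1-free yeast of the same strain were the positive control.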
Sm TGR block: qHTS Assay for the Inhibitors of Schistosoma Mansoni Peroxiredoxins. purified TGR, DTNB reduction, TNB absorbance 405 nm. Schistosoma mansoni thioredoxin glutathione reductase (TGR), Q962Y6. Potency, µM (highest dose often 114 µM), without a hit: at the highest dose activity change, negative = inhibition, most hits filed as inhibitors. 3% of 360,000 active; also: % is scaled to controls: 0 for no effect and ±100 for the full control effect; nearly all actives have a fitted effect of over 60% in size
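TGR 20 nM + NADPH 100 uM (dispensed conc.), cpd preinc 15 min RT; start with NADPH (500 uM addition) then DTNB (15 mM addition). Kinetic TNB absorbance, 405 nm filter. Four-parameter Hill fit across titration.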
Starred values were filed as active, the others as inactive; [ ] = remark or other dose. Unless noted, calls follow the shape of the dose curve; as a rule, active = well fitted curve in the direction sought with a large enough effect; inconclusive = small, poorly fitted or top-dose-only effect, or another doubt; inactive = no such curve, though single readings can be large; an effect the other way counts as inactive or inconclusive. Potency is read from the fitted curve at half-maximal effect.

How did CCSc1nc(-c2ccccc2F)nc2c1Cc1c(CO)cnc(C)c1O2 do in these assays?
Tb PYK inh: -3.9%; Sm TGR block: 44.7µM*

What do the screens show for `COC(=O)C1=C(O)/C(=C\c2ccc(CNC(=O)C(=O)Nc3ccc(C)c(C)c3)o2)N=C1C`?
LmPK inhibitor: 13.2%; FBPA Giardia inh: -22.7%; Tb PYK inh: -11.0%; RE007 growth inh: 0.3%; NS1 inh: -0.9%; Sm TGR block: 31.6µM*

What do the screens show for `O=C(NC(=S)NNS(=O)(=O)c1ccccc1)c1ccc([N+](=O)[O-])cc1`?
LmPK inhibitor: -0.1%; FBPA Giardia inh: inconclusive; Tb PYK inh: -19.4%; RE007 growth inh: inconclusive; NS1 inh: 2.2%; Sm TGR block: 20µM*

Results for O=C(N/N=C/c1ccc(F)cc1)c1cc(-c2ccco2)nc2ccccc12 ?
LmPK inhibitor: 4.0%; FBPA Giardia inh: -11.6%; Tb PYK inh: 2.5%; RE007 growth inh: -0.4%; NS1 inh: -3.8%; Sm TGR block: 11.2µM*

How did O=C(Nc1nccs1)c1cc(-c2ccco2)nc2ccccc12 do in these assays?
LmPK inhibitor: 0.3%; FBPA Giardia inh: -13.2%; Tb PYK inh: -1.6%; RE007 growth inh: -0.7%; NS1 inh: 24.4%; Sm TGR block: 56.2µM*

Results for O=C(NCCc1ccccc1)c1ccc(NC(=O)C2CC2)cc1 ?
Tb PYK inh: 4.4%; RE007 growth inh: 6.6%

What do the screens show for `CN1CCN(c2nc3c(S(=O)(=O)c4ccccc4)nnn3c3ccsc23)CC1`?
Tb PYK inh: 1.8%; Sm TGR block: 7.3%

How did Cc1occc1C(=O)N/N=C/C1=C(N2CCOCC2)C(=C\c2ccc(Cl)cc2Cl)/CC1 do in these assays?
LmPK inhibitor: -4.2%; FBPA Giardia inh: 3.6%; Tb PYK inh: -4.1%; RE007 growth inh: 7.5%; NS1 inh: -4.3%; Sm TGR block: -12.3%

How did Clc1ccc2c(c1)C1OCCC1C(c1ccco1)N2 (stereo not given) do in these assays?
LmPK inhibitor: inconclusive; FBPA Giardia inh: -16.4%; Tb PYK inh: -21.7%; RE007 growth inh: -8.2%; NS1 inh: -16.2%; Sm TGR block: 31.6µM*

Results for COc1ccc(OCCCCn2c(C3CC(=O)N(c4cccc(Cl)c4)C3)nc3ccccc32)cc1 (stereo not given) ?
Tb PYK inh: 0.9%; Sm TGR block: 7.3%

What do the screens show for `CCOc1ccc(-c2nnc(SCC(=O)NCCC(C)C)nc2-c2ccc(OCC)c(OC)c2)cc1OC`?
Tb PYK inh: -11.7%; Sm TGR block: -7.9%

How did CCOc1ccc(NC(=O)CN(C)C(=O)c2ccncc2)cc1OCC do in these assays?
LmPK inhibitor: -10.9%; Tb PYK inh: -0.9%; RE007 growth inh: 6.4%; NS1 inh: 3.7%; Sm TGR block: 25.1µM*

Results for CCCC1C2CN(C(C)C)CC=C2C(C#N)=C(N)C1(C#N)C#N (stereo not given) ?
LmPK inhibitor: -10.6%; FBPA Giardia inh: inconclusive; Tb PYK inh: -9.9%; RE007 growth inh: -18.1%; NS1 inh: -2.8%; Sm TGR block: 17.8µM*

What do the screens show for `CC(C)(C)c1ccccc1NC(=O)CN1C(=O)NC(Cc2ccccc2)C1=O` (stereo not given)?
Tb PYK inh: -6.3%; RE007 growth inh: -9.8%; Sm TGR block: 50.1µM*

Results for O=C(Nc1nnc(S(=O)(=O)N2CCCCC2)s1)c1ccc(F)cc1 ?
Tb PYK inh: 1.2%; Sm TGR block: -33.5%
